Screening data (PubChem BioAssay)
BoNT-A LC inh2 = blocks Botulinum neurotoxin A light chain protease; inhibition, % at 10 µM; actives 0.17% (n = 360,000); multiplex microsphere protease substrate cleavage, flow cytometry; AID 588499; in the data active = inhibition above about 30%; inconclusive = no clear call, values can overlap the other calls; note: plate controls were buffer without enzyme for full effect and enzyme alone for no effect
FBA Mtb inh = Mtb fructose-bisphosphate aldolase inhibition; P9WQA3; purified M. tuberculosis FBA, fluorescence read-out; inhibition, % at 1 µM; actives 2.3% (n = 360,000); AID 588726; in the data active = inhibition above about 27%;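 note: 0% = vehicle and 100% = reference inhibitor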
Target sequence (P9WQA3 whole entry, looked up): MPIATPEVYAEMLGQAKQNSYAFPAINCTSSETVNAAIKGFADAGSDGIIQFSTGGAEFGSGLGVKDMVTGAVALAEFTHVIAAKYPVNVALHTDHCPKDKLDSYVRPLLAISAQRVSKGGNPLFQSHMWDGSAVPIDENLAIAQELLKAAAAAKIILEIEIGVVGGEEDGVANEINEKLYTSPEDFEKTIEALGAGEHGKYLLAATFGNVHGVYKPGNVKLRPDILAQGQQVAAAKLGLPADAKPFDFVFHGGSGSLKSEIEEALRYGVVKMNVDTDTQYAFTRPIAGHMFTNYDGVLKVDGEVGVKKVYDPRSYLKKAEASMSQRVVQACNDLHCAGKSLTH
Anthrax LF prot = inhibitors of Bacillus anthracis lethal factor protease | actives 0.12% (n = 360,000) | multiplex microsphere protease cleavage assay, LF | inhibition, % at 10 µM | P15917; in the data active = inhibition above about 30%; inconclusive = no clear call, values can overlap the other calls; note: plate controls were buffer without enzyme for full effect and enzyme alone for no effect
GDH-TPI counter = counter-screen for M. tuberculosis FBA inhibitors: GDH-TPI coupled enzymes; GDH-TPI coupled enzyme counterscreen, NADH absorbance; inhibition, % at 4.8 µM; actives 1.2% (n = 360,000); AID 588335; in the data active = inhibition above about 30%;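 note: 0% = DMSO wells and 100% = wells lacking the enzyme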
Bead autofluor = compound fluorescence in toxin protease inhibitor counterscreen | actives 3.1% (n = 360,000) | AID 624483 | fluorescence intensity (test concentration not listed) | compound autofluorescence counterscreen, microsphere flow cytometry; stronger effect = higher value; in the data active = fluorescence intensity above about 16000; inconclusive = no clear call, values can overlap the other calls
BoNT-F LC inh = blocks Botulinum neurotoxin F light chain protease. Multiplex microsphere protease cleavage assay, flow cytometry. inhibition, % at 10 µM. actives 0.22% (n = 360,000); in the data active = inhibition above about 35%, passing the limit was not always enough; inconclusive = no clear call, values can overlap the other calls; note: plate controls were buffer without enzyme for full effect and enzyme alone for no effect
BoNT-A LC CP1 = BoNT/A light chain protease inhibition | actives 3% (n = 720) | inhibition, % at 10 µM | shares compounds with BoNT-F LC inh | multiplex microsphere protease assay, flow cytometry; in the data active = inhibition above about 32%
BoNT-F LC CP1 = inhibitors of Botulinum neurotoxin F light chain protease; shares compounds with BoNT-F LC inh; multiplex microsphere protease cleavage assay, flow cytometry; inhibition, % at 10 µM; 720 tested, under 10 active
Anthrax LF CP1 = inhibitors of Bacillus anthracis lethal factor protease. inhibition, % at 10 µM. multiplex microsphere protease cleavage assay, LF. shares compounds with BoNT-F LC inh. 720 tested, under 10 active. AID 602142
The depositor's hits bear a star; ? = inconclusive; . = not tested or not shown. A selection: hits, their analogues and other compounds. The true share with any hit is near 6.7%. Unless noted, the rule behind the calls is not given here.

SMILES	BoNT-A LC inh2	FBA Mtb inh	Anthrax LF prot	GDH-TPI counter	Bead autofluor	BoNT-F LC inh	BoNT-A LC CP1	BoNT-F LC CP1	Anthrax LF CP1
O=C(Cc1ccccc1)c1ccc(Cl)cc1	?	2	30*	2	3769	?	2	-3	-5
CCN(CC)S(=O)(=O)c1cc(C(=O)Nc2cccnc2)ccc1Cl	0	2	-2	-7	11204	-1	.	.	.
O=C(Nc1ccccc1)c1ccc(S(=O)(=O)Nc2cccc(O)c2)cc1	0	-1	-1	2	5682	-2	0	-7	-4
CC1=C([N+](=O)[O-])C(c2ccc(O)c(O)c2)NC(=O)N1 (stereo unspecified)	0	5	-8	12	3855	-16	.	.	.
O=C1C2C3C=CC(CC3)C2C(=O)N1c1ccc(Cl)cc1Cl (stereo unspecified)	3	0	3	2	4588	60*	-1	-6	-1
O=C(c1ccccc1)N1CCCC(C(=O)N2CCN(c3ccccc3)CC2)C1 (stereo unspecified)	-7	1	34*	9	3990	?	0	-3	-3
C=CCn1c(SCC(=O)Nc2nc(C)cs2)nnc1C(CO)NC(=O)c1ccccc1 (stereo unspecified)	2	1	1	2	4560	30	-1	2	-3
CCN(C(=O)CCN1C(=O)c2ccccc2S1(=O)=O)c1ccccc1	1	-1	-5	15	?	7	.	.	.
COc1ccc(C(=O)NCCn2ccc3ccccc32)cc1	53*	0	36*	4	9335	11	2	13	1
Cc1ccc(N2CC(C(=O)Nc3cc(C)on3)CC2=O)cc1 (stereo unspecified)	0	1	-2	-8	10232	2	.	.	.
CCOC(=O)N1CCN(c2c(F)cc3[nH]c(=S)[nH]c3c2Br)CC1	1	-3	-1	6	9342	5	.	.	.
O=C(Nc1ccccc1C(=O)O)c1cccc(S(=O)(=O)Nc2ccc(Br)cc2)c1	-1	0	2	10	2788	16	0	-2	0
Cc1ccc(-c2nnn(CCC(=O)N3CCCCC3C)n2)cc1 (stereo unspecified)	-1	3	-1	10	8171	-2	.	.	.
COCCNS(=O)(=O)c1ccc(C2CNC(=O)C2)cc1 (stereo unspecified)	0	-1	-2	9	5261	-1	.	.	.
COc1ccc(C(=O)NCc2ccc3c(c2)cc(C)n3C)cc1OC	92*	0	-1	3	1632	-47	-1	-7	2
O=S(=O)(Nc1ccc(Cl)nn1)c1ccccc1	6	5	0	0	4098	38*	-2	-1	-3
O=C(Cn1cnc2sc(-c3ccccc3)cc2c1=O)NCCc1ccccc1	1	1	0	17	4551	45*	1	2	2
COc1ccc(S(=O)(=O)NC(C)C(=O)NCc2cccnc2)cc1OC (stereo unspecified)	-1	2	-8	-3	3728	44*	1	-3	0
CCN(CCC#N)c1ccc(N2C(=O)CCCC2=O)cc1[N+](=O)[O-]	3	0	-8	3	3944	1	.	.	.
CC1S/C(=N/N=C/c2ccco2)N(Cc2ccc(F)cc2)C1=O (stereo unspecified)	1	-2	-16	25	4285	?	.	.	.
COc1ccc(NC(=O)C2CC(c3ccc(Cl)cc3)=NO2)cc1 (stereo unspecified)	0	6	45*	12	3152	-1	0	-6	-2
Cc1ccc(-n2c(-c3ccncc3)nnc2-c2ccco2)cc1	1	5	1	-1	3557	1	.	.	.
CCc1nc(SCC(=O)NCCc2ccccc2)n[nH]1	1	1	-6	11	3454	35*	1	0	3
Cc1cc(C)cc(N2C(=O)NC(=O)/C(=C\c3cccn3-c3ccccc3)C2=O)c1	6	-3	31*	-2	6580	68*	0	-3	3
COc1ccc(NS(=O)(=O)c2cccc(C(=O)Nc3cccc(C(=O)O)c3)c2)cc1	-2	-1	-10	-1	4059	?	1	15	-4
SMILES	BoNT-A LC inh2	FBA Mtb inh	Anthrax LF prot	GDH-TPI counter	Bead autofluor	BoNT-F LC inh	BoNT-A LC CP1	BoNT-F LC CP1	Anthrax LF CP1
CC(Oc1ccc(Br)cc1)c1nc2c3ccccc3nc(=S)n2[nH]1 (stereo unspecified)	4	-3	-2	21	3418	36*	-1	-4	-2
COc1ccc(S(=O)(=O)N2CCN(C)CC2)cc1	3	0	-5	5	3909	74*	-1	0	-3
CC1(C)CC(=O)C2=C(C1)OC(N)=C(C#N)[C@@]21C(=O)N(CC(N)=O)c2ccccc21	0	1	4	4	3515	-6	.	.	.
CCOC(=O)C1=C(N)OC2=C(C(=O)CCC2)C1c1cccnc1 (stereo unspecified)	0	0	-1	-3	2242	-10	.	.	.
Cc1cnc(NC(=O)c2ccc(-c3nc4ccccc4s3)o2)s1	34*	8	25	24	3621	0	4	-12	2
COC(=O)C1Cc2ccccc2CN1S(=O)(=O)c1ccc(C)cc1 (stereo unspecified)	1	0	-7	12	3884	36*	1	4	-3
CCc1cc2cccc(C)c2nc1SCC(=O)NC1CCCC1	-1	1	4	-3	3309	37*	1	-3	-2
Cc1cc(OCCSc2nnc(-c3cccs3)n2C)ccc1Cl	0	-6	-4	10	4625	8	.	.	.
COc1ccc(N2CCN(C(=O)c3ccc4c(c3)CCN4S(C)(=O)=O)CC2)cc1	0	0	-3	4	3839	9	.	.	.
O=C(CCn1ccnc1)Nc1ccc2ccccc2c1	7	-2	1	-9	4229	38*	0	-3	-1
CCc1ccc(-c2cc(C(F)(F)F)n3nc(C(=O)Nc4cnn(Cc5ccccc5C)c4)cc3n2)s1	4	1	2	1	10727	10	2	0	-4
O=C(O)CCCN=C1CCCc2ccccc2N1	0	-5	-2	0	6345	1	.	.	.
CCNc1nc(NCC)n2c(SCC(=O)Nc3ccc(C)c(C)c3)nnc2n1	16	0	1	6	?	37*	-1	-3	0
OCCCNCc1ccc(Cl)cc1Cl	0	-1	-5	1	3582	1	.	.	.
C#CCN1C=CC(=O)[C@@H](OC(=O)Nc2ccccc2Br)[C@H]1c1ccccc1Br	0	-2	-4	12	3778	-7	.	.	.
CC(=O)Nc1ccc(NC(=O)CSc2nnc(N)n2-c2ccccc2)cc1	4	1	-5	-2	3673	39*	-2	-5	-4
